Screening results as filed in PubChem BioAssay.
HT1080 IDH1KD tx = kills HT-1080 cells with IDH1 knockdown | 360,000 tested, 2% active | HT-1080 IDH1 knockdown viability, ATP luminescence, 48 h | AID 686971 | Potency, µM (top dose mostly 46.1 µM), hits mostly cytotoxic
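After a 2 h attachment period, IDH1KD HT-1080 cells took pin-transferred compound for 48 h at 37 °C; ATP-based luminescence after 10 min room-temperature reagent incubation reported viability.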
TDP1 cell CPT = growth inhibition of DT40 Tdp1-/-;hTDP1 cells with camptothecin (screen for TDP1 inhibitors); chicken DT40 Tdp1-/-;hTDP1 cells + 20 nM CPT, ATP luminescence, 48 h; Potency, µM (top dose mostly 46.2 µM), most hits filed as inhibitors; 420,000 tested, 12% active; further: nearly all actives have a fitted effect of over 55% in size
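Chicken DT40 Tdp1-/- cells complemented with human TDP1, 400 cells/well, exposed to compounds plus 20 nM camptothecin for at least 48 h at 37 C; viability read as ATP content by CellTiter-Glo luminescence.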
TDP1 cell noCPT = qHTS for Inhibitors of human tyrosyl-DNA phosphodiesterase 1 (TDP1): qHTS in cells in absence of CPT. Potency, µM (doses to about 46.2 µM), actives largely listed as inhibitors. DT40 Tdp1-/- hTDP1 cells, no CPT, ATP luminescence, 48 h. 420,000 tested, 15% active. AID 686978, 2013; further: nearly all actives have a fitted effect of over 55% in size
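Cells were dispensed at 400 per well, compounds added by pin tool, plates incubated ≥48 hr at 37 °C, then CellTiter-Glo added for 30 min at room temperature before luminescence reading. Line: DT40 Tdp1-/- complemented with hTDP1; camptothecin omitted.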
IL1B secr inh = inhibitors of inflammasome signaling (IL-1 beta secretion) | 360,000 tested, 4.7% active | activity change, % at 57.5 µM | THP-1 LPS/ATP IL-1B secretion, AlphaLISA, 16 h; hits give low values; in the data active means activity change below about -50%; inconclusive means mostly about -30% to -49%
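THP-1 cells pretreated 1 hr with compounds (up to 57.5 uM final), then stimulated with LPS (250 ng/mL final) plus ATP (1.25 mM final); secreted IL-1B measured by AlphaLISA after 16 hr, decreased signal indicating inhibition.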
HT1080NT lethal = kills 2HG-producing HT-1080-NT fibrosarcoma cells. HT-1080-NT fibrosarcoma viability, CellTiter-Glo ATP luminescence, 48 h. Potency, µM (top dose mostly 46.1 µM), usual class: cytotoxic. 360,000 tested, 1.6% active. AID 686970;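 further: NT is the 2HG producing partner of a matched IDH1 knockdown line; nearly all actives have a fitted effect of over 55% in size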
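Toxicity toward the 2HG-producing NT line was scored as %Activity, normalised to DMSO and no-cell wells, from CellTiter-Glo luminescence after 48 hours' treatment.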
Numbers stand for hits. In the library only some 19% were active in any assay of this set; here they are far more common. Unless noted, the call rests on the fitted dose curve; in most records, active means well fitted curve in the direction sought with a large enough effect; inconclusive means small, poorly fitted or top-dose-only effect, or another doubt; inactive means no such curve, though single readings can be large; an effect the other way counts as inactive or inconclusive.

CC(C)(C)NCC(O)COc1ccccc1C(=O)CCc1ccccc1 (stereo not drawn) was read as HT1080 IDH1KD tx inconclusive, TDP1 cell CPT 16µM, TDP1 cell noCPT 15µM, IL1B secr inh -77 and HT1080NT lethal 16µM.
O=C(O)c1ccccc1NC(c1ccccc1)c1ccc2cccnc2c1O (stereo not drawn) was read as HT1080 IDH1KD tx 8.2µM, TDP1 cell CPT 15µM, TDP1 cell noCPT inconclusive, IL1B secr inh inactive and HT1080NT lethal inactive.
For COc1ccc(/C=C/CN2CCC(n3nccc3NC(=O)C3CC3)CC2)cc1 the results were HT1080 IDH1KD tx inactive, TDP1 cell CPT inactive, TDP1 cell noCPT inactive, IL1B secr inh inactive and HT1080NT lethal inactive.
COc1cccc(NC(=S)NC2CC(C)(C)NC(C)(C)C2)c1 was read as HT1080 IDH1KD tx inactive, TDP1 cell CPT inactive, TDP1 cell noCPT inactive, IL1B secr inh inactive and HT1080NT lethal inactive.
Screening CCCCC(=O)N/C(N)=N/c1nc2ccccc2o1 returned HT1080 IDH1KD tx inactive, TDP1 cell CPT inconclusive, TDP1 cell noCPT inconclusive, IL1B secr inh inactive and HT1080NT lethal inactive.
`C[C@@H]1CN([C@H](C)CO)C(=O)CCCn2nncc2CO[C@@H]1CN(C)C(=O)NC1CCCCC1` gave HT1080 IDH1KD tx inactive, TDP1 cell CPT inactive, TDP1 cell noCPT inactive, IL1B secr inh inactive and HT1080NT lethal inactive.
Screening CCCc1c(C)nc(N2CCN(c3ccccc3OC)CC2)[nH]c1=O returned HT1080 IDH1KD tx inactive, TDP1 cell CPT inconclusive, TDP1 cell noCPT inconclusive, IL1B secr inh inactive and HT1080NT lethal inactive.
`Cc1ccc(OC2CCN(C(=O)C3CCC(=O)N(C4CC4)C3)CC2)cc1` (stereo not drawn) gave HT1080 IDH1KD tx inactive, TDP1 cell CPT inactive, TDP1 cell noCPT inactive, IL1B secr inh inactive and HT1080NT lethal inactive.
`COc1ccc(OC2C(=O)N(Cc3ccc(F)cc3)C2c2ccc(OC)c(OC)c2)cc1` (stereo not drawn) gave HT1080 IDH1KD tx inactive, TDP1 cell CPT 29µM, TDP1 cell noCPT inactive, IL1B secr inh inconclusive and HT1080NT lethal inactive.
For COC(=O)c1ccccc1S(=O)(=O)N1CCn2cccc2C1C (stereo not drawn) the results were HT1080 IDH1KD tx inactive, TDP1 cell CPT inactive, TDP1 cell noCPT inactive, IL1B secr inh -78.3 and HT1080NT lethal inactive.
Screening COc1ccc(/C=C/c2nnc(NC(=O)COc3ccc(C)cc3)s2)cc1 returned HT1080 IDH1KD tx inactive, TDP1 cell CPT inactive, TDP1 cell noCPT inactive, IL1B secr inh inactive and HT1080NT lethal inactive.
`COCCn1c(C)cc(C(=O)CSc2nnc(C)s2)c1C` gave HT1080 IDH1KD tx inactive, TDP1 cell CPT inactive, TDP1 cell noCPT inactive, IL1B secr inh inactive and HT1080NT lethal inactive.
O=C(COC(=O)c1ccc([N+](=O)[O-])o1)NC1CCCCC1 was read as HT1080 IDH1KD tx inactive, TDP1 cell CPT 0.0082µM, TDP1 cell noCPT 0.0082µM, IL1B secr inh inactive and HT1080NT lethal inactive.
`O=C(CSc1nnc(NC(=O)c2ccccc2)s1)NC1CCCC1` gave HT1080 IDH1KD tx inactive, TDP1 cell CPT inactive, TDP1 cell noCPT inactive, IL1B secr inh inactive and HT1080NT lethal inactive.
`C#CCOCCOCCOCCNc1nc(N2CCN(C(=O)[C@H]([C@@H](C)CC)n3cc([C@@H](N)CC(C)C)nn3)CC2)nc(N2CCN(C(=O)[C@H](CCCCN)n3cc([C@@H](N)CO)nn3)CC2)n1` gave HT1080 IDH1KD tx inactive, TDP1 cell CPT inconclusive, TDP1 cell noCPT inactive, IL1B secr inh inactive and HT1080NT lethal inactive.
For CNC(=O)[C@H]1O[C@@H](n2cnc3c(NCc4ccc(N)cc4)ncnc32)[C@H](O)[C@@H]1O the results were TDP1 cell CPT inactive and TDP1 cell noCPT inactive.
O=C(c1sccc1-c1ccccc1)N1CCN(S(=O)(=O)c2ccccc2)CC1 was read as HT1080 IDH1KD tx inactive, TDP1 cell CPT inconclusive, TDP1 cell noCPT 23µM, IL1B secr inh inactive and HT1080NT lethal inactive.
Screening CCc1ccc(C(=O)c2cn(CC(=O)Nc3cccc(C)c3C)c3nc(C)ccc3c2=O)cc1 returned TDP1 cell CPT inconclusive and TDP1 cell noCPT inactive.
Screening COc1cc(C(=S)N2CCCC2)ccc1OS(=O)(=O)c1ccc(NC(C)=O)cc1 returned HT1080 IDH1KD tx inactive, TDP1 cell CPT 15µM, TDP1 cell noCPT inconclusive, IL1B secr inh inactive and HT1080NT lethal inactive.
For CCN1/C(=C/c2cc[n+](C)cc2)C=Cc2cc(C)ccc21 the results were HT1080 IDH1KD tx inconclusive, TDP1 cell CPT 0.23µM, TDP1 cell noCPT 0.18µM, IL1B secr inh -63 and HT1080NT lethal inactive.
For CCOC(=O)c1ccccc1OC(=O)CS(=O)c1ccccc1[N+](=O)[O-] (stereo not drawn) the results were HT1080 IDH1KD tx inactive, TDP1 cell CPT inconclusive, TDP1 cell noCPT inconclusive, IL1B secr inh inactive and HT1080NT lethal inactive.
Screening O=C1C=Cc2cccc3ccc(O)c1c23 returned HT1080 IDH1KD tx inconclusive, TDP1 cell CPT 23µM, TDP1 cell noCPT 15µM, IL1B secr inh inconclusive and HT1080NT lethal inconclusive.
Screening COc1ccc(Cc2c(C(C)(C)C)nc3ccc(Br)cn23)c(C)c1 returned HT1080 IDH1KD tx inactive, TDP1 cell CPT inconclusive, TDP1 cell noCPT inconclusive, IL1B secr inh inactive and HT1080NT lethal inactive.
Screening CN(c1ccccc1)S(=O)(=O)c1cccc(NC(=O)CSc2nnc(C3CC3)n2C)c1 returned HT1080 IDH1KD tx inactive, TDP1 cell CPT inactive, TDP1 cell noCPT inactive, IL1B secr inh inactive and HT1080NT lethal inactive.
COc1ccc(NC(=O)c2nc(-c3ccc(C)cc3)n3c2CCCCC3)cc1 was read as TDP1 cell CPT inconclusive and TDP1 cell noCPT 16µM.
For CC(=O)Nc1ccc(NC(=O)/C=C/c2ccc3c(c2)OCO3)cc1 the results were HT1080 IDH1KD tx inactive, TDP1 cell CPT inactive, TDP1 cell noCPT inactive, IL1B secr inh inactive and HT1080NT lethal inconclusive.
Screening COc1ccc(C2c3[nH]c4ccccc4c3C[C@H]3C(=O)N(C4CCN(Cc5ccccc5)CC4)CC(=O)N23)c(OC)c1 (stereo partly drawn) returned HT1080 IDH1KD tx inactive, TDP1 cell CPT inconclusive, TDP1 cell noCPT 15µM, IL1B secr inh inactive and HT1080NT lethal inactive.
Cc1ccc(OCCC(=O)OCC(=O)NC(=O)c2ccccc2)cc1 was read as HT1080 IDH1KD tx inactive, TDP1 cell CPT inactive, TDP1 cell noCPT inactive, IL1B secr inh inactive and HT1080NT lethal inactive.
For Cc1ccccc1NC(=O)c1cnc2sc(N3CCCC3)nn2c1=O the results were TDP1 cell CPT inactive and TDP1 cell noCPT inactive.
`Cc1cc2nc(-c3ccco3)c(CC(C)(C)C)n2c(C)c1Br` gave HT1080 IDH1KD tx inactive, TDP1 cell CPT 23µM, TDP1 cell noCPT 23µM, IL1B secr inh inactive and HT1080NT lethal inactive.
